Data from PubChem BioAssay AID2566 (National Center for Advancing Translational Sciences (NCATS), 2010).
Results filed as inconclusive are left out. Calls of active or inactive are those of the source.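 Rule for the calls: active = compound that pushes labeled neuropeptide S off its receptor in a binding test; inconclusive = all other tested compounds; inactive = none, nothing was called inactive.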

Biological target: Neuropeptide S receptor (Homo sapiens) (UniProt Q6W5P4)
Assay: Confirmation Concentration-Response Assay for Antagonists of the Neuropeptide S Receptor: Radioligand Displacement, SAR for Probe
Conditions: CHO-hNPSR, [125I]Y10-NPS displacement, 1.5 h
From the text: NIH Chemical Genomics Center [NCGC] NIH Molecular Libraries Probe Production centers Network [MLPCN] MLPCN Grant: X01-DA026210-01 Assay Submitter (PI): Heilig, Markus Alexander NCGC Assay Overview: Neuropeptide S receptor (NPSR), previously known as GPR154, is a recently de-orphanized G protein coupled receptor. Its endogenous ligand is the 20 amino acids peptide Neuropeptide S (NPS). […] NPS and its receptor are found in various tissues. Specifically they are highly expressed in brain areas that have been implicated in modulation of arousal, stress and anxiety. Central administration of NPS in mice produces an unusual profile of activity by inducing wakefulness and arousal, while at the same time suppressing anxiety. Therefore, NPSR may represent a novel drug target for the treatment of sleep and anxiety disorders. As one method of confirming the specific activity of compounds active in the primary screen (AID 1461), we developed an assay to measure the displacement of radio-labeled native ligand, NPS, from its receptor in vitro.
The assay was carried out as described (Xu et al. (2004) Neuron, 43: 487-497) with minor modification. Y10-NPS labeled with 125I was bought from NEN Perkin Elmer (Boston, MA). […] Nonspecific binding was determined in the presence of 1 uM unlabeled human NPS. […] Bound radioactivity was counted in a liquid scintillation counter.

Chain of Neuropeptide S receptor (Homo sapiens) (Q6W5P4 whole entry, looked up): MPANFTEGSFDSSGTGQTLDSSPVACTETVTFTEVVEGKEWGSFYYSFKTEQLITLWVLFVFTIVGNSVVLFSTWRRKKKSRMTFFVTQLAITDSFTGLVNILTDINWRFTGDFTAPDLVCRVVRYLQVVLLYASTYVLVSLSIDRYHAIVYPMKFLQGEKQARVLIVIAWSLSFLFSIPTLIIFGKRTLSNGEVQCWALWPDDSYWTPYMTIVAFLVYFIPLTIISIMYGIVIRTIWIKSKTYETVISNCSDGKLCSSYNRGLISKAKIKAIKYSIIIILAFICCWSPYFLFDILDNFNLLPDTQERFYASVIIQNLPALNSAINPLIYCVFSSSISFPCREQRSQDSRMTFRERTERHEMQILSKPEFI

| SMILES | Potency |
| --- | --- |
| Cc1c(P(=S)(c2ccccc2)c2ccccc2)[n+]2ccccc2n1C/C=C/c1ccccc1 | 1 nM (active) |
| Cc1c(P(=S)(c2ccccc2)c2ccccc2)[n+]2ccccc2n1C | 84.3 nM (active) |
